MEX-5 binding – C. elegans MEX-5 TCR-2 RNA binding activity. hit rate 0.38% among 300,000. AID 1832. MEX-5/FITC-TCR2 RNA binding, fluorescence polarization; hits give low values. Q9XUB2. activity score (negative = inhibition of binding), % at 10 µM;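 active = inhibition past about -25% in most replicates, and total fluorescence under double the plate's negative control median, limit read from the data; inconclusive = replicates evenly split on the limit, or fluorescence at least double controls; inactive = too little inhibition in most replicates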;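 note: 0% = DMSO and -100% = 5 µM competing unlabeled TCR2 RNA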
EBNA-1 inh – blocks EBNA-1 binding to DNA; EBNA-1 DNA binding, fluorescence polarization; inhibition, % at 14.8 µM; hit rate 0.34% among 300,000; in the data active = inhibition above about 28%
EBV gp42 inh – EBV gp42 inhibition; inhibition, % (tested at 21.74 µM); hit rate 0.42% among 220,000; Fluorescence polarization binding assay, mP read-out; in the data active = inhibition above about 50%
Target sequence (Q1HVG2 whole entry, looked up): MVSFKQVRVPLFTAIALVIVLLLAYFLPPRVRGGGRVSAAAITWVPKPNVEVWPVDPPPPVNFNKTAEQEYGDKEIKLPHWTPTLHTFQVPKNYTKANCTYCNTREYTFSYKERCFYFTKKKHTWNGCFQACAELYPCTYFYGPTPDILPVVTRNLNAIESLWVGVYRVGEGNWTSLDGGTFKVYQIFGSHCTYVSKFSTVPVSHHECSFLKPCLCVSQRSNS
ZTA counter – blocks Epstein-Barr virus ZTA, an EBNA-1 counter-screen; ZTA-DNA binding, fluorescence polarization; AID 2234; inhibition, % at 11 µM; hit rate 0.15% among 320,000; in the data active = inhibition above about 33%
Target sequence (P03206 whole entry, looked up): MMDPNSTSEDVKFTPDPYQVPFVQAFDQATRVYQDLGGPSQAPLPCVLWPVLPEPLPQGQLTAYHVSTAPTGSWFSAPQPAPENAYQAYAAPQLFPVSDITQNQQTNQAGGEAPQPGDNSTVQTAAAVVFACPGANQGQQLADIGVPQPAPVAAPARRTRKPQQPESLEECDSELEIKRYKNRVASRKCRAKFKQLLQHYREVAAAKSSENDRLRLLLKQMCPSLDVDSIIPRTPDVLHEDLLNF
* hit, by the source's call; ? = inconclusive; . = not tested or not shown; + = active, no number. Rows were chosen to be rich in hits. Some 1% of all compounds tested hit in one or more screens of this group.

SMILES	MEX-5 binding	EBNA-1 inh	EBV gp42 inh	ZTA counter
Cn1cc(/C=C2\SC(=S)N(N3CCOCC3)C2=O)c2ccccc21	0	-3	39	-9
COc1ccc(OC)c(CCNC(=O)CCn2nc(C)c3c(C)n(-c4ccccc4)nc3c2=O)c1	-2	-3	.	20
N#C/C(=C(/O)c1cc2ccccc2o1)c1nc2ccccc2s1	-33*	-1	-20	-2
Cc1ccc2oc(-c3ccc(C)c(NC(=S)NC(=O)c4cccs4)c3)nc2c1	-7	29*	-10	-12
CC1CCCCN1C(=S)NC(=O)c1cc(Br)ccc1Cl (stereo not given)	.	.	.	3
Nc1ccc2c(c1)C/C(=C/c1ccco1)C2=O	-45*	2	98*	32
Cc1[nH][nH]c(=O)c1C(c1ccc(-c2cccc(C(=O)O)c2)o1)c1c(C)[nH][nH]c1=O	-52*	-11	-16	18
COc1ccc(/C=C(/NC(=O)c2ccc(OC)c(OC)c2)C(=O)NCCc2c[nH]c3ccccc23)cc1	1	4	-5	-21
O=c1oc2ccccc2nc1/C=C(\O)c1ccc(Br)cc1	-1	-3	64*	-2
Cc1cccn2c(=O)c3cc(C#N)c(=NC(=O)c4ccncc4)n(CCCOC(C)C)c3nc12	32	-13	37	11
C1=C(c2ccc(-c3ccccc3)cc2)Nc2ncnn2C1c1ccco1 (stereo not given)	.	.	150*	.
Cc1ccc2nc(-c3ccc(O)c(O)c3)cn2c1	-48*	14	.	3
CCCN1CCN(C(=O)Cn2cnc3ccc(S(=O)(=O)N4CCC(C)CC4)cc3c2=O)CC1	1	4	8	9
COc1ccc2nc(SCC(=O)Nc3nonc3C)[nH]c2c1	-32*	-10	-8	-5
COc1cc(OC)cc(C(=O)NCCNc2nc3cc(C)cc(C)c3cc2C#N)c1	-3	-2	.	-1
CCOC(=O)CN1C(=O)S/C(=C/c2ccc(OC)c([N+](=O)[O-])c2)C1=O	1	-6	8	0
CC(C)(C)C1CC=C2C(C#N)=C(N)C(C#N)(C#N)C(c3cccs3)C2C1 (stereo not given)	-41*	-7	.	-8
CCCOc1ccc(C(=O)NNC(=O)CCNC(=O)c2ccco2)cc1OC	0	-12	.	-8
CN1C(=O)/C(=C/c2cn(CC(=O)N3CCCCC3)c3ccccc23)c2ccccc21	-27*	-8	-12	24
Oc1ccc(C2C=C(c3ccc(F)cc3)Nc3ncnn32)cc1 (stereo not given)	-9	.	17	.
Nc1ccc2c(c1Cl)C(=O)c1ccc(N)c(Cl)c1C2=O	-3	.	76*	.
C/C(=N\Nc1ccc(Cl)c(C(=O)O)c1)c1ccc[nH]1	-38*	1	-8	6
CC(C)C(C(=O)NCC1CCCO1)N(C(=O)CNS(=O)(=O)c1ccccc1)c1ccc(F)cc1 (stereo not given)	4	-13	.	-4
Cc1ccc2nc(SCC(=O)Nc3ccccc3N3CCOCC3)c(C#N)cc2c1	0	1	50*	-8
COc1cccc(=O)c2c(C)oc(C)c12	-71*	0	18	8
SMILES	MEX-5 binding	EBNA-1 inh	EBV gp42 inh	ZTA counter
CN(CC(=O)Nc1ccc(F)c(F)c1F)C(=O)Cc1ccc2c(c1)OCCO2	2	-9	.	-1
O=C(NCc1ccccn1)Nc1cccc(F)c1	-1	-3	.	-11
N=C1S/C(=C\c2ccc(-c3cccc(Cl)c3)o2)C(=O)N1c1nccs1	0	-12	76*	2
Cc1cccc(C(=O)Nc2nc3ccc(S(C)(=O)=O)cc3s2)c1	0	.	.	.
O=[N+]([O-])c1cccc(-c2ccc(/C=N/Nc3nc(N4CCCCC4)nc(N4CCCCC4)n3)o2)c1	0	-4	-10	2
Cc1ccc2nc(SCC(=O)Nc3nonc3C)[nH]c2c1	6	-2	.	-23
Cc1ccc(S(=O)(=O)NCCn2nc(C)cc2C)cc1	1	2	.	2
COc1cc(CN2CCNC(=O)C2CC(=O)NCCCC2CCCC2)cc(OC)c1 (stereo not given)	1	3	.	-7
Cc1ccc(Cl)c2c(N=Nc3ccccc3)c(O)[nH]c12	-43*	.	.	.
Cc1ccc2oc(=O)c(/C=C(\O)c3ccccc3)nc2c1	-5	2	59*	-8
Nc1c(C(=O)O)ccc2c1C(=O)c1ccccc1C2=O	-13	4	-6	-6
Cc1ccc(C)c(S(=O)(=O)C(C#N)c2nc3ccccc3nc2N2CCOCC2)c1 (stereo not given)	-3	3	-22	-3
CSc1nnc(N2C(=O)C(O)=C(C(=O)c3ccco3)C2c2ccccc2F)s1 (stereo not given)	2	-12	.	5
O=c1[nH]c(Nc2ccccc2)cc2ccccc12	-19	-13	72*	32
CNC(=S)NN(c1ccccc1)c1ccccc1	2	6	84*	-10
O=C1N=c2ccc([N+](=O)[O-])cc2=C1c1sc(=O)[nH]c1O	-59*	-1	.	-12
CCOc1ncccc1C(=O)OCC(=O)N(CC(C)C)c1c(N)n(Cc2ccccc2)c(=O)[nH]c1=O	2	-1	.	-3
CC(C)(C)C(=O)c1sc2nc(-c3cccs3)cc(C(F)(F)F)c2c1N	-74*	7	9	11
COc1ccccc1C(=O)Oc1ccc2c(c1)O/C(=C\c1ccncc1)C2=O	-26*	-4	33	18
CC(=O)N1CC=C2C(C#N)=C(N)C(C#N)(C#N)C(C)C2C1 (stereo not given)	-3	2	4	-5
CCn1c(CSc2nnc(-c3cccnc3)n2-c2ccccc2C)nc2cc(C(=O)O)ccc21	.	124*	-6	+
CCC1=NN2C(=N)/C(=C\c3ccc(SCc4ccco4)o3)C(=O)N=C2S1	-32*	-1	-8	10
COc1cc(/C=C2\SC(=O)N(Cc3ccc(Cl)cc3)C2=O)cc([N+](=O)[O-])c1O	.	.	90*	.
CN(C)C1=NC(=O)/C(=C/c2ccc(-c3ccc(S(N)(=O)=O)cc3)o2)S1	-29*	-15	.	-5
O=C(CN1C(=O)/C(=C/c2ccco2)SC1=S)Nc1ccc(O)c(C(=O)O)c1	-8	-9	.	7
CNS(=O)(=O)c1cc(-c2nnc(Nc3ccc(CC(N)=O)cc3)c3ccccc23)ccc1C	1	2	.	9
COc1ccc(C(=O)N/C(=C/c2cccc3ccccc23)C(=O)NCCc2c[nH]c3ccccc23)cc1OC	2	113*	-6	16
ClCc1nc2ccccc2n1Cc1ccccc1	-66*	-4	.	-2
CSC1=NSC2=NC(=O)/C(=C\c3cccs3)C(=N)N12	1	7	2	5
CNCc1ccccc1Sc1ccc(O)c(O)c1	-54*	7	-16	10

Compound activity as filed in PubChem BioAssay.
